{"source": "paper PMC10726135", "about": "“HNF4α isoforms regulate the circadian balance between carbohydrate and lipid metabolism in the liver”", "note": "Whole data set: some 18,000 sequences, median “log2 normalized intensity” near 0.39, cut for the highest 2% near 6.6. What follows is part of a selection rich in the highest values, with near analogues and random picks from the rest."}
{"molecular_target": "T1, HNF4alpha2 (COS-7 nuclear extract) (Homo sapiens, UniProt P41235 1-474)", "T1 sequence": "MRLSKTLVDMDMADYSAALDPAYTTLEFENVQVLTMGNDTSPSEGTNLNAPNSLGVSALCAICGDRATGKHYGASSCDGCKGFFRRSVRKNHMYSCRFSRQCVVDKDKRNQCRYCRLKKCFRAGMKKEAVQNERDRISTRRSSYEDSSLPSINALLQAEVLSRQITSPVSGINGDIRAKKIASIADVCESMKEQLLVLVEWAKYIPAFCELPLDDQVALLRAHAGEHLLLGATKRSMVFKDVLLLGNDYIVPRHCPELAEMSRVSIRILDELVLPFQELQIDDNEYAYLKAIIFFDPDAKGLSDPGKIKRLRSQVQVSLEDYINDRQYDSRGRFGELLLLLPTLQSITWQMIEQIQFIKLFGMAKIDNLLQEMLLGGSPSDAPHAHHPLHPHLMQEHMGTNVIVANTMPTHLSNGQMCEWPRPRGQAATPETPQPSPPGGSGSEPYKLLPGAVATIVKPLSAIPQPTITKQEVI", "assay": "protein-binding microarray; COS-7 nuclear extract on double-stranded Agilent 4x180k PBM; binding buffer, salt, pH and temperature not given in the material; high values mean tight binding", "settings": "chain copies: 2; label: 3' end of strand 1 on the slide; dsDNA, one strand shown", "outline": "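Double-stranded oligonucleotides of ~60 nt, representing ~44,000 test sequences in quadruplicate, made up a custom Agilent SurePrint G3 4x180k array. Nuclear extracts from COS-7 cells transiently transfected by CaPO4 with a human HNF4α isoform expression vector were applied, and bound HNF4α was imaged at 2-µm resolution on an Agilent G2565CA scanner. Binding signal refers to the background-corrected, normalized gProcessedSignal output of Agilent software.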", "units": {"binding signal": "log2 normalized intensity"}}
{"sequence": "AGTCTGATTCTAGGGCCCATGCCCTTAGCCGCCTAGGGAGATTAGAGTATCGGTCGA", "binding signal": 0.883}
{"sequence": "AGGTCAGGGAGTAGGTTTGATTTGTGAAAGGCCTAGGGAGATTAGAGTATCGGTCGA", "binding signal": 0.942}
{"sequence": "AGATACAGGTCAGACCCTGGAATTCCAGAAGCCTAGGGAGATTAGAGTATCGGTCGA", "binding signal": -0.969}
{"sequence": "TGCTTCCAAGTTATGCAGACCTTTGCCCTTGCCTAGGGAGATTAGAGTATCGGTCGA", "binding signal": 7.17}
{"sequence": "AAAGGTCATCGCACCGGCAGGGGAGAACTTGCCTAGGGAGATTAGAGTATCGGTCGA", "binding signal": 0.284}
{"sequence": "AGATGGTCTCAGGTGGAGATAAGGAATTTGGCCTAGGGAGATTAGAGTATCGGTCGA", "binding signal": -0.171}
{"sequence": "GTCAGTTGATAAACAGATAACTGGGGGCAAGCCTAGGGAGATTAGAGTATCGGTCGA", "binding signal": 0.764}
{"sequence": "TCACCATATCCCTGAGAGGCCAGTTTGACCGCCTAGGGAGATTAGAGTATCGGTCGA", "binding signal": 2.83}
{"sequence": "TACATTGAACTTTGAACACCTCTTCTTTCTGCCTAGGGAGATTAGAGTATCGGTCGA", "binding signal": 4.75}
{"sequence": "AGGAGTGTCTTTCTCCTTGAACACAGTGTTGCCTAGGGAGATTAGAGTATCGGTCGA", "binding signal": 1.25}
{"sequence": "GTCTAGATGCTGGGCAGCTTGTGTGCGTTTGCCTAGGGAGATTAGAGTATCGGTCGA", "binding signal": 1.56}
{"sequence": "GTTGGACTTTGGACCTTTGTGTGTGTGTGTGCCTAGGGAGATTAGAGTATCGGTCGA", "binding signal": 7.93}
{"sequence": "GGGAAACACAGACTCCAAAGAATGGAAGGCGCCTAGGGAGATTAGAGTATCGGTCGA", "binding signal": -0.871}
{"sequence": "ATGGGATGACCTTTGAGCAATAGGAAATGGGCCTAGGGAGATTAGAGTATCGGTCGA", "binding signal": 4.18}
{"sequence": "TTGTCCCTTTTCTATCCAGATGATCTTTACGCCTAGGGAGATTAGAGTATCGGTCGA", "binding signal": 2.25}
{"sequence": "GTAATGACATGCAGTATGGGGACTTTGGACGCCTAGGGAGATTAGAGTATCGGTCGA", "binding signal": 5.99}
{"sequence": "TAGGAGACTGTCTTAGGAAAGAACAGGTCAGCCTAGGGAGATTAGAGTATCGGTCGA", "binding signal": 1.14}
{"sequence": "GAGTTTAGGCATTCTTAGACACAGTCTGAGGCCTAGGGAGATTAGAGTATCGGTCGA", "binding signal": -0.227}
{"sequence": "TGGACATTGGCCCTTTGACCTTTAATCAAGGCCTAGGGAGATTAGAGTATCGGTCGA", "binding signal": 6.47}
{"sequence": "TATGACCAGTGTGTTGTGCTGACCTCCTGTGCCTAGGGAGATTAGAGTATCGGTCGA", "binding signal": 3.19}
{"sequence": "TTTCTGTAAAGCTTTATTTTGGGGCTGTATGCCTAGGGAGATTAGAGTATCGGTCGA", "binding signal": 0.324}
{"sequence": "AAAAAAAAAAATTACTGACCCTTGCACTGTGCCTAGGGAGATTAGAGTATCGGTCGA", "binding signal": 4.58}
{"sequence": "CTCTAGGGTAGATAAGGATGGATCAAAGGAGCCTAGGGAGATTAGAGTATCGGTCGA", "binding signal": -0.461}
{"sequence": "AAGTATCTCGGTCAAACCTTTGACCCTTTAGCCTAGGGAGATTAGAGTATCGGTCGA", "binding signal": 6.7}
{"sequence": "TAGCCAGACCTGTTCCTCTGCCCCTCATCGGCCTAGGGAGATTAGAGTATCGGTCGA", "binding signal": 1.7}
{"sequence": "GCATGGCTCAGTCCAAGTCCAAAGGTCTGAGCCTAGGGAGATTAGAGTATCGGTCGA", "binding signal": 5.39}
{"sequence": "GCCTTGCTGAGGAATTTGGACTTCAGCCCAGCCTAGGGAGATTAGAGTATCGGTCGA", "binding signal": 6.11}
{"sequence": "TCCCTATGTTGTCCCTGCCCTTTGTCCAGGGCCTAGGGAGATTAGAGTATCGGTCGA", "binding signal": 3.89}
{"sequence": "ACTCATTTCACATTGGTGCCCTTTGCCTTTGCCTAGGGAGATTAGAGTATCGGTCGA", "binding signal": 3.97}
{"sequence": "GATTTCATCTAAGGACAAACTTTGTCACTGGCCTAGGGAGATTAGAGTATCGGTCGA", "binding signal": 1.15}
{"sequence": "CTGAAGAATTTGGACTTTGCACTAAAAGCCGCCTAGGGAGATTAGAGTATCGGTCGA", "binding signal": 6.95}
{"sequence": "AGAAGGAAAAGGCCTGACCTTTGCCCTCTGGCCTAGGGAGATTAGAGTATCGGTCGA", "binding signal": 10.1}
{"sequence": "GCCACGGTCAGCAATGTGGACTTTGTCCTGGCCTAGGGAGATTAGAGTATCGGTCGA", "binding signal": 9.67}
{"sequence": "TCCCTCATTAGTAACTCCAGAGATAAGATAGCCTAGGGAGATTAGAGTATCGGTCGA", "binding signal": 0.0683}
{"sequence": "AGCTGGACTTTGAACTTCATGTGTGGTGCAGCCTAGGGAGATTAGAGTATCGGTCGA", "binding signal": 6.21}
{"sequence": "TCCTTCAGCGTGAACTTTGACATGAGAGAAGCCTAGGGAGATTAGAGTATCGGTCGA", "binding signal": 3.66}
{"sequence": "GGGCAGGGTCAGAACCTGCCCATGACCTTTGCCTAGGGAGATTAGAGTATCGGTCGA", "binding signal": 5.92}
{"sequence": "CTGAACTTTAAACTGGTGTGTCTTGCCTTTGCCTAGGGAGATTAGAGTATCGGTCGA", "binding signal": 2.06}
{"sequence": "CTATTTCTGACCTTTGCACCAGAGATAATAGCCTAGGGAGATTAGAGTATCGGTCGA", "binding signal": 5.8}
{"sequence": "TTGTTTTTGCTTGGAATGCCCTTATCTCATGCCTAGGGAGATTAGAGTATCGGTCGA", "binding signal": 2.32}
{"sequence": "ACTGATCTCTGGCTTGATCCCTGAACTTTGGCCTAGGGAGATTAGAGTATCGGTCGA", "binding signal": 3.32}
{"sequence": "CGAGCATGGCCGCTCCGCGAGGTGAGCCATGCCTAGGGAGATTAGAGTATCGGTCGA", "binding signal": 0.717}
{"sequence": "GTCCAAAGGTCAGCAAGCCTGGAGTTCTGAGCCTAGGGAGATTAGAGTATCGGTCGA", "binding signal": 4.22}
